Assay outcomes as filed in PubChem.
HP1b binding inh = HP1-beta chromodomain-methylated histone interaction inhibition; Potency, µM (top dose mostly 114 µM), for the others: top-dose activity change, negative = inhibition, actives largely listed as inhibitors; AID 540317; AlphaScreen HP1-beta / biotin-H3K9me3 peptide binding; P83916; 0.56% of 390,000 active; also: nearly all actives have a fitted effect of over 70% in size
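AlphaScreen: HP1-beta (50 nM) preformed 30 min with biotin-H3(1-18)K9me3 peptide (50 nM) in PBS pH 7.4, 0.01% Tween-20. Compound added for 30 min at RT, then streptavidin donor/nickel chelate acceptor beads (10 ug/mL) for 30 min.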
JMJD2A Tudor = blocks the human JMJD2A Tudor domain. AlphaScreen JMJD2A-Tudor / H3K4me3 peptide binding. AID 504339. Potency, µM (titrated, usually from 114 µM), for inactives: top-dose activity change, negative = inhibition, usual class: inhibitors. O75164. 4.4% of 390,000 active; also: % is scaled to controls: 0 for no effect and ±100 for the full control effect; nearly all actives have a fitted effect of over 50% in size
Sfp PPTase inh = Sfp phosphopantetheinyl transferase inhibition | Potency, µM, without a hit: largest response in the series, negative = inhibition, actives largely listed as inhibitors | Biochemical Sfp PPTase activity, qHTS | AID 1490 | Q9F4F7 | 3.5% of 310,000 active;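 also: the enzyme is Sfp with the accession as filed and its product quenches rhodamine fluorescence; 0% = enzyme reaction without inhibitor and -100% = no enzyme wells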
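Fluorescence-quenching assay: 15 nM Sfp-PPTase preincubated 15 min at room temperature with compound, then 5 uM rhodamine-CoA and 12.5 uM BHQ-2-labelled YbbR peptide added. Fluorescence (ex 525/em 598 nm) read at start and after 30 min; difference gives rate.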
PLK1 PBD block = inhibitors of human PLK1 polo-box domain binding. Plk1 PBD binding of FITC phosphopeptide, fluorescence polarization. Potency, µM, for the others: max response, negative = inhibition, most hits filed as inhibitors. 2.8% of 360,000 active; also: series mostly up to about 57 µM; % is scaled to controls: 0 for no effect and ±100 for the full control effect; nearly all actives have a fitted effect of over 65% in size
G9a inh = G9a (human) methyltransferase inhibition | G9a H3K9 monomethylation, AlphaScreen, 2 h | AID 504332 | Potency, µM (series often up to 102 µM), without a hit: top-dose activity, negative = inhibition, most hits filed as inhibitors | 8.8% of 350,000 active; also: % is scaled to controls: 0 for no effect and ±100 for the full control effect; nearly all actives have a fitted effect of over 75% in size
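Readings reflect AlphaScreen signal from monomethyl-H3K9 antibody detection. HMT at 20 nM; substrate b-H3K9 500 nM; cofactor SAM 20 uM; 2 h RT reaction; compounds tested as titrations in qHTS with 15 min preincubation.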
BAZ2B block = blocks human BAZ2B; AlphaScreen BAZ2B-H3K14Ac peptide displacement; Potency, µM (doses to about 114 µM), for inactives: at the top dose activity change, negative = inhibition, actives largely listed as inhibitors; 4.4% of 360,000 active; also: % is scaled to controls: 0 for no effect and ±100 for the full control effect; nearly all actives have a fitted effect of over 60% in size
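Inhibition is scored as reduced AlphaScreen emission. The BAZ2B/b-H3(5-23)K14Ac complex (50 nM each) in PBS pH 7.4, 0.01% Tween-20 meets compound (up to 110 uM) for 30 min at RT before bead addition.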
Starred values were filed as active, the others as inactive; ? = inconclusive; . = no result given; [ ] = dose if it differs, or a comment. Hits are enriched below; roughly 12% of the tested compounds scored in any of these assays. Calls follow the shape of the dose curve; as a rule, active = well fitted curve in the direction sought with a large enough effect; inconclusive = small, poorly fitted or top-dose-only effect, or another doubt; inactive = no such curve, though single readings can be large; an effect the other way counts as inactive or inconclusive. Potency is read from the fitted curve at half-maximal effect.

SMILES	HP1b binding inh	JMJD2A Tudor	Sfp PPTase inh	PLK1 PBD block	G9a inh	BAZ2B block
O=C(COc1cc(Cl)c(Cl)cc1Cl)Nc1ccncc1	-10%	89µM*	0%	?	16%[12.7 µM]	9%
COc1cc(/C=C2\C(=N)N3N=C(S(C)(=O)=O)SC3=NC2=O)ccc1OCCOc1ccc(C)cc1	?	-19%	-20%	?	?	-32%
CCN(CC)c1nn2c(=O)c(C(=O)NCc3ccccc3Br)cnc2s1	46%	-13%	.	.	5%[59 µM]	0%
CCCOc1ccccc1C(=O)N1CCC(c2nc3ccccc3s2)CC1	37%	-20%	.	.	-25%[59 µM]	-13%
CN(C)CC1CCn2c(c(C3=C(c4cn(C)c5ccccc45)C(=O)NC3=O)c3ccccc32)C1 (stereo not given)	.	.	-22%	.	.	.
Cc1ccc(-c2nn(-c3ccccc3)cc2C2SCC(=O)N2Cc2ccccc2)o1 (stereo not given)	?	?	22µM*	-29%	10µM*	?
Cc1ccc(S(=O)(=O)N2CCN(c3nc(-c4ccc(F)cc4)nc4cc(Cl)ccc34)CC2)cc1	30%	-8%	.	.	.	.
Cc1cc(C(=O)N2CCN(c3ccccc3)CC2)c2c(C)nn(-c3cccc(F)c3)c2n1	41%	6%	.	.	-7%[59 µM]	9%[57.1 µM]
COc1c(/C=N/NC(=O)c2ccncc2)c(CCN(C)C(C)=O)cc2c1OCO2	3%	3%	14%	-5%	50µM*	-13%
COC(=O)c1ccc(N=NN2CCCCCC2)cc1	92%	30%	-2%	0%	13%	13%
CCN(CC(=O)Nc1ccc2c(c1)OCCO2)C(=O)C(C)Oc1ccc(Cl)cc1 (stereo not given)	21%	-18%	.	8%	-30%	-22%
COc1cc(OC)c(N(C)C(=O)c2sc3nc4n(c(=O)c3c2C)CCCCC4)cc1Cl	20%	?	.	.	14µM*	50µM*
Nc1nc(NC(=O)c2cccnc2)nn1-c1ccccc1	8%	11µM*	2%	1%	14µM*	79µM*
OC(COC(c1ccc(Cl)cc1)c1ccc(Cl)cc1)CN1CCCC1 (stereo not given)	7%	-20%	4%	0%	3%[59 µM]	-11%
NS(=O)(=O)c1ccc(CNc2nc(-c3cccnc3)nc3ccccc23)cc1	38%	-14%	14%	-1%	-2%	0%
CCOC(=O)C1(Cc2ccc(Cl)cc2)CCN(Cc2cn(CC)nc2C)CC1	15%	-19%	14%	-11%	4%	-11%
COc1ccc(C)cc1NC(=O)c1cc(S(=O)(=O)N2CCc3ccccc3C2)ccc1F	-2%	-19%	.	.	-3%[59 µM]	0%
O=C(Nc1cc(Cl)ccc1Cl)C1(c2cccs2)CCOCC1	57%	17%	.	.	5%[59 µM]	56%
O=C(Cn1cc2c(n1)CCCC2)NCc1cccnc1	41%	?	-11%	-1%	-14%	7%
O=C(Nc1cc([N+](=O)[O-])ccc1O)c1cccc(C(=O)Nc2cc([N+](=O)[O-])ccc2O)c1	-24%	?	13%	-19%	-12%[59 µM]	50µM*
O=C(COC(=O)CCc1nc2ccccc2s1)NC(=O)NCc1ccco1	-9%	-33%	-25%	-16%	-1%	50µM*
CC(C)n1cc(C(N)=S)c(=O)n(Cc2ccccc2)c1=O	23%	-8%	16%	-7%	50µM*	-14%
CCOc1cc(-c2nnc(SCC(=O)NCc3ccccc3)nc2-c2ccc(OC)c(OCC)c2)ccc1OC	7%	?	.	.	7.9µM*	50µM*
CCN(CC)c1ccc(NC(=O)CSc2nc3nc(C)cc(C)c3c(=O)[nH]2)cc1	?	45µM*	.	-4%	40µM*	45µM*
CC(=O)OCC(=O)C1(O)CCC2C3CCC4=CC(=O)CCC4(C)C3(Cl)C(O)CC21C (stereo not given)	27%	-4%	.	-1%	.	.
SMILES	HP1b binding inh	JMJD2A Tudor	Sfp PPTase inh	PLK1 PBD block	G9a inh	BAZ2B block
N#CC1(NC(=O)COC(=O)c2cc(=O)[nH]c3ccccc23)CCCCC1	26%	-14%	.	-3%	-32%	6%
Cn1cc(CCNC(=O)CC2C(=O)NCCN2Cc2cccc(Oc3ccccc3)c2)cn1 (stereo not given)	27%	?	0%	?	35µM*	-33%
CC(=O)c1sc(NC(=O)CCc2ccccc2)nc1C	.	.	.	-2%	.	.
COc1ccc2c(c1OC)C(=O)N1N=C(c3ccc(-c4ccccc4)cc3)CC21 (stereo not given)	22%	-25%	7%	-8%	-5%	-12%
CCCCN(C(=O)c1ccc(-c2ccc(Cl)cc2)o1)c1c(N)n(CCC)c(=O)[nH]c1=O	31%	-9%	.	?	8.9µM*	3%
CC1CCCC(C)N1CC(O)COc1c(F)cc(Br)cc1F (stereo not given)	18%	8%[11.4 µM]	16%	21µM*	-25%	-7%
COC(=O)c1cc(O)c(O)c(O)c1	?	20µM*	?	1%	40µM*	79µM*
COc1cccc(S(=O)(=O)NCc2ccc(C(=O)NCc3ccco3)cc2)c1	-5%	-33%	?	-6%	45µM*	-8%
CC1(C(=O)CSc2nc3ccccc3s2)CCC(=O)O1 (stereo not given)	37%	40µM*	?	21µM*	2%[12.7 µM]	?
CCOc1ccc(C(=O)NC2CCCCCCC2)cc1	28%	12%	.	3%	.	.
CCn1nc(CC(C)C)cc1C(=O)N1CCCC(Nc2ccc(OC)cc2)C1 (stereo not given)	-4%	?	7%	27µM*	?	-39%[57.1 µM]
CCOC(=O)CSc1nn(C)c(=S)s1	-7%	-35%	-1%	?	-11%[59 µM]	-3%
COc1ccc(C2Nc3ccccc3C(=O)N2Cc2ccccc2)cc1COc1cccc(C(F)(F)F)c1 (stereo not given)	.	-12%	.	.	.	.
CCOC(=O)c1c(C)noc1-c1ccco1	8%	-3%	24%	2%	4%	-1%
Cc1ccc(C)c(N2CCN(S(=O)(=O)c3c(C(=O)N4CCCCC4)c(C)n(C)c3C)CC2)c1	10%	?	19%	-19%	79µM*	?
COc1ccc(C2CC(c3ccccc3)=NN2C(=O)CN2CCN(Cc3ccccc3)CC2)cc1 (stereo not given)	-31%	79µM*	18%	-5%	?	35µM*
O=S(=O)(c1ccccc1)N1CCN(S(=O)(=O)c2ccc(F)cc2)CC1	18%	-8%	5%	-11%	26%[0.501 µM]	2%
Cc1ccc(C)c(N2CCN(C(=O)c3ccc4c(c3)c(C)c(C)n4C)CC2)c1	?	45µM*	-16%	-3%	32µM*	35µM*
Cc1c(Cl)ccc2c1NC(=O)[C@]21N[C@@H](CCC(N)=O)[C@H]2C(=O)N(c3ccc(F)cc3)C(=O)[C@H]21	47%	-8%	-10%	-3%	14µM*	3%
COc1cc2oc(=O)cc(-c3ccc(-c4ccc(O)cc4)cc3)c2c(OC)c1OC	12%	-25%	-24%	-11%	4%[59 µM]	.
Cc1nnc(NC(=O)c2ccccc2NC(=O)c2ccccc2)s1	48%	-7%	-9%	-6%	50µM*	-17%
